Reference: the supplement of paper PMC10037445
Over roughly 2,900 compounds, “NF-kB SEAP reporter activity, fold change vs agonist alone” has its median near 0.99; the highest 2% begin near 2.6. This excerpt belongs to a sample that is enriched for the highest values.

Columns and labels:
RAW-Dual [1] = test: NF-kB SEAP reporter activity, fold change vs agonist alone; higher = enhanced NF-kB activity
How it was run: (§1)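 Cytotoxic wells were those whose IncuCyte confluency was below 70% of agonist controls in both mask sets. The cells were RAW-Dual macrophages at 50,000 cells/well in DMEM on 384-well plates, dosed with 50 nL of library stock by pin tool, stimulated with a PRR agonist 1 h later, and kept at 37 °C, 5% CO2 for 20 hours. IRF and NF-κB reporter activity, as fold change over agonist-alone wells, came from supernatant read by QuantiLuc luminescence and QuantiBlue absorbance, respectively.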

RAW-Dual [2] = test: NF-kB SEAP reporter activity, fold change vs agonist alone; cytotoxicity flag (confluency mask): not cytotoxic; higher = enhanced NF-kB activity
How it was run: as §1

RAW-Dual [3] = test: NF-kB SEAP reporter activity, fold change vs agonist alone; cytotoxicity flag (confluency mask): cytotoxic (confluency <70% of control); higher = enhanced NF-kB activity
How it was run: as §1

[4] = library stock concentration (final ~1000-fold dilution): 10 mM, cytotoxicity flag (confluency mask): not cytotoxic, agonist: Imiquimod (TLR7) […]
[5] = library stock concentration (final ~1000-fold dilution): 10 mM, cytotoxicity flag (confluency mask): not cytotoxic, agonist: MPLA (TLR4) […]
[6] = agonist: ODN 1826 (TLR9) 0.5 ug/mL
[7] = agonist: Pam2CSK4 (TLR2/6) 0.1 ug/mL
[8] = agonist: Pam3CSK4 (TLR2/1) 0.1 ug/mL
[9] = library stock concentration (final ~1000-fold dilution): 2 mM, cytotoxicity flag (confluency mask): not cytotoxic, agonist: Imiquimod (TLR7) […]
[10] = library stock concentration (final ~1000-fold dilution): 2 mM, cytotoxicity flag (confluency mask): not cytotoxic, agonist: MPLA (TLR4) […]

For O=C(O)c1ccc(CSc2nc(-c3ccccc3)cc(N3CCN(c4ccccc4Cl)CC3)n2)cc1, the “NF-kB SEAP reporter activity” value (RAW-Dual [1]; [4]) was 0.515 and the “NF-kB SEAP reporter activity” value (RAW-Dual [1]; [5]) was 0.868.
For O=C(O)c1ccc(CSc2nc(-c3ccccc3)cc(N3CCN(c4ccccc4Cl)CC3)n2)cc1 (library stock concentration (final ~1000-fold dilution): 10 mM), the “NF-kB SEAP reporter activity” value (RAW-Dual [2]; agonist: LPS (TLR4) 0.1 ug/mL) was 0.736, the “NF-kB SEAP reporter activity” value (RAW-Dual [2]; [6]) was 0.584 and the “NF-kB SEAP reporter activity” value (RAW-Dual [2]; [7]) was 0.248. For the same compound, the “NF-kB SEAP reporter activity” value (RAW-Dual [2]; [8]) was 0.392.
For CC(C)CC(NC(=O)CNC(=O)c1cc(Cl)ccc1Cl)B1OC(=O)CC(CC(=O)O)(C(=O)O)O1 (stereo not drawn), the “NF-kB SEAP reporter activity” value (RAW-Dual [1]; [4]) was 0.956 and the “NF-kB SEAP reporter activity” value (RAW-Dual [1]; [5]) was 0.913.
CC(C)CC(NC(=O)CNC(=O)c1cc(Cl)ccc1Cl)B1OC(=O)CC(CC(=O)O)(C(=O)O)O1 (stereo not drawn) (library stock concentration (final ~1000-fold dilution): 10 mM) was tested, and the “NF-kB SEAP reporter activity” value (RAW-Dual [2]; agonist: LPS (TLR4) 0.1 ug/mL) was 0.585, the “NF-kB SEAP reporter activity” value (RAW-Dual [2]; [6]) was 0.938 and the “NF-kB SEAP reporter activity” value (RAW-Dual [2]; [7]) was 0.905. For the same compound, the “NF-kB SEAP reporter activity” value (RAW-Dual [2]; [8]) was 0.999.
With O=c1cc(N2CCOCC2)oc2c1ccc1ccccc12 the “NF-kB SEAP reporter activity” value (RAW-Dual [1]; [9]) was 1.04 and the “NF-kB SEAP reporter activity” value (RAW-Dual [1]; [10]) was 0.989.
For O=c1cc(N2CCOCC2)oc2c(-c3cccc4c3sc3ccccc34)cccc12, the “NF-kB SEAP reporter activity” value (RAW-Dual [1]; [9]) was 1.46 and the “NF-kB SEAP reporter activity” value (RAW-Dual [1]; [10]) was 2.31.
With O=c1nc(N2CCOCC2)oc2c(-c3cccc4c3sc3ccccc34)cccc12 (library stock concentration (final ~1000-fold dilution): 10 mM) the “NF-kB SEAP reporter activity” value (RAW-Dual [2]; agonist: LPS (TLR4) 0.1 ug/mL) was 3.45, the “NF-kB SEAP reporter activity” value (RAW-Dual [2]; [6]) was 1.08 and the “NF-kB SEAP reporter activity” value (RAW-Dual [2]; [7]) was 0.718. The “NF-kB SEAP reporter activity” value (RAW-Dual [2]; [8]) was 1.38.
In the case of O=c1cc(N2CCOCC2)oc2c(-c3ccccc3)cccc12 (library stock concentration (final ~1000-fold dilution): 10 mM), the “NF-kB SEAP reporter activity” value (RAW-Dual [3]; agonist: LPS (TLR4) 0.1 ug/mL) is reported as 1.81, the “NF-kB SEAP reporter activity” value (RAW-Dual [3]; [6]) is reported as 1.34 and the “NF-kB SEAP reporter activity” value (RAW-Dual [3]; [7]) is reported as 0.984. The “NF-kB SEAP reporter activity” value (RAW-Dual [3]; [8]) was 1.19.
O=c1nc(N2CCOCC2)oc2c(-c3cccc4c3sc3ccccc34)cccc12 was tested, and the “NF-kB SEAP reporter activity” value (RAW-Dual [1]; [4]) was 1.1 and the “NF-kB SEAP reporter activity” value (RAW-Dual [1]; [5]) was 1.85.
In the case of O=c1cc(N2CCOCC2)oc2c(-c3ccccc3)cccc12, the “NF-kB SEAP reporter activity” value (RAW-Dual [1]; library stock concentration (final ~1000-fold dilution): 10 mM, cytotoxicity flag (confluency mask): cytotoxic (confluency <70% of control), agonist: Imiquimod (TLR7) […]) is reported as 1.07 and the “NF-kB SEAP reporter activity” value (RAW-Dual [1]; library stock concentration (final ~1000-fold dilution): 10 mM, cytotoxicity flag (confluency mask): cytotoxic (confluency <70% of control), agonist: MPLA (TLR4) […]) is reported as 1.63.
With O=c1cc(N2CCOCC2)oc2c(-c3cccc4c3sc3ccccc34)cccc12 (library stock concentration (final ~1000-fold dilution): 2 mM) the “NF-kB SEAP reporter activity” value (RAW-Dual [2]; agonist: LPS (TLR4) 0.1 ug/mL) was 5.39, the “NF-kB SEAP reporter activity” value (RAW-Dual [2]; [6]) was 1.43 and the “NF-kB SEAP reporter activity” value (RAW-Dual [2]; [7]) was 1.05. The “NF-kB SEAP reporter activity” value (RAW-Dual [2]; [8]) was 2.43.
For O=c1cc(N2CCOCC2)oc2c1ccc1ccccc12 (library stock concentration (final ~1000-fold dilution): 2 mM), the “NF-kB SEAP reporter activity” value (RAW-Dual [2]; agonist: LPS (TLR4) 0.1 ug/mL) was 1.12, the “NF-kB SEAP reporter activity” value (RAW-Dual [2]; [6]) was 1 and the “NF-kB SEAP reporter activity” value (RAW-Dual [2]; [7]) was 0.982. For the same compound, the “NF-kB SEAP reporter activity” value (RAW-Dual [2]; [8]) was 1.07.
For CC(=O)N1CCCC1C(=O)NC(Cc1c[nH]cn1)C(=O)NC(CO)C(=O)NC(CS)C(=O)NC(CC(N)=O)C(N)=O (stereo not drawn), the “NF-kB SEAP reporter activity” value (RAW-Dual [1]; library stock concentration (final ~1000-fold dilution): 10 mM water, cytotoxicity flag (confluency mask): not cytotoxic, agonist: Imiquimod (TLR7) […]) was 0.979 and the “NF-kB SEAP reporter activity” value (RAW-Dual [1]; library stock concentration (final ~1000-fold dilution): 10 mM water, cytotoxicity flag (confluency mask): not cytotoxic, agonist: MPLA (TLR4) […]) was 1.06.
